According to PubChem BioAssay (NCI):
The panel holds about 83,000 compounds, 20% with a hit somewhere; the sample as a whole holds those more often.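 Single-concentration screen, 48 h exposure, 96-well plates. Endpoint: percent growth. Below 10 = active.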 Activity calls are given as the source filed them.

Experiments:
Test in all cases: NCI-60 one-dose screen, 48 h (100 = growth as untreated, 0 = no growth, -100 = all killed)
Conditions in all cases: 10 µM unless noted
NCI-H23 lung = system: NCI-H23 lung
NCI-H226 lung = system: NCI-H226 lung
HOP-62 NSCLC = system: HOP-62 NSCLC
NCI-H460 lung = system: NCI-H460 lung
HOP-92 NSCLC = system: HOP-92 NSCLC
NCI-H522 lung = system: NCI-H522 lung
A549/ATCC NSCLC = system: A549/ATCC NSCLC
786-0 renal = system: 786-0 renal
COLO 205 colon = system: COLO 205 colon
DU-145 prostate = system: DU-145 prostate
K-562 leukemia = system: K-562 leukemia
MALME-3M melanoma = system: MALME-3M melanoma
MDA-MB-231 breast = system: MDA-MB-231 breast
RXF 393 renal = system: RXF 393 renal
SF-268 CNS = system: SF-268 CNS
SF-295 CNS = system: SF-295 CNS
SF-539 CNS = system: SF-539 CNS
UACC-257 melanoma = system: UACC-257 melanoma
M14 melanoma = system: M14 melanoma

Measured: growth

COC(=O)CNC(=O)[C@]12CCC(C)(C)C[C@H]1C1=CC[C@@H]3[C@@]4(C)Cc5c([nH]c6ccccc56)C(C)(C)[C@@H]4CC[C@@]3(C)[C@]1(C)CC2
inactive: NCI-H23 lung 92.9% | NCI-H226 lung 83.5% | HOP-62 NSCLC 87.8% | NCI-H460 lung 87.7% | HOP-92 NSCLC 101% | NCI-H522 lung 80.5% | A549/ATCC NSCLC 50.4% | 786-0 renal 91.6% | COLO 205 colon 87% | DU-145 prostate 97.6% | K-562 leukemia 59.3% | MALME-3M melanoma 92.2% | MDA-MB-231 breast 93.9% | RXF 393 renal 94.2% | SF-268 CNS 84.4% | SF-295 CNS 84.7% | SF-539 CNS 102% | UACC-257 melanoma 78.8% | M14 melanoma 104%

CCOC(=O)[C@@H]1CCCN(S(=O)(=O)c2ccc(S(=O)(=O)N(CC)CC)c(F)c2)C1
inactive: NCI-H23 lung 45.3% | NCI-H226 lung 72.6% | HOP-62 NSCLC 74.6% | NCI-H460 lung 81.2% | HOP-92 NSCLC 67.4% | NCI-H522 lung 65.3% | A549/ATCC NSCLC 86.2% | 786-0 renal 70.7% | COLO 205 colon 83.9% | DU-145 prostate 99% | K-562 leukemia 37.4% | MALME-3M melanoma 79.9% | MDA-MB-231 breast 92.9% | RXF 393 renal 76.4% | SF-268 CNS 85.9% | SF-295 CNS 49.6% | SF-539 CNS 88.8% | UACC-257 melanoma 60.6% | M14 melanoma 76.2%

COc1ccc(/C=C/c2nc(Nc3ccc(S(=O)(=O)Nc4cc(C)on4)cc3)c3ccccc3n2)cc1
inactive: NCI-H23 lung 81.3% | NCI-H226 lung 65.9% | HOP-62 NSCLC 57.7% | NCI-H460 lung 53.9% | HOP-92 NSCLC 46% | NCI-H522 lung 63.5% | A549/ATCC NSCLC 39.1% | 786-0 renal 87.9% | COLO 205 colon 48.6% | DU-145 prostate 77.3% | MALME-3M melanoma 112% | MDA-MB-231 breast 62.1% | RXF 393 renal 113% | SF-268 CNS 76.4% | SF-295 CNS 54.6% | SF-539 CNS 88.7% | UACC-257 melanoma 77.5% | M14 melanoma 39.9%

COC(=O)C1=C(C(=O)ON)[C@@H]2C=C[C@@]1([C@@H](Cc1ccccc1)Nc1ccccc1)O2
inactive: NCI-H23 lung 90.6% | NCI-H226 lung 105% | HOP-62 NSCLC 102% | NCI-H460 lung 107% | HOP-92 NSCLC 63.1% | A549/ATCC NSCLC 92.9% | 786-0 renal 101% | DU-145 prostate 80% | MDA-MB-231 breast 106% | RXF 393 renal 91.1% | SF-268 CNS 93.9% | SF-295 CNS 105% | SF-539 CNS 93.8% | UACC-257 melanoma 94.8% | M14 melanoma 95.3%
active: NCI-H522 lung -74.7% | COLO 205 colon -67% | K-562 leukemia -9.92% | MALME-3M melanoma -68.8%

Nc1c(C(=O)Nc2cccc3cnccc23)sc2nc3c(cc12)C(=O)CCC3
inactive: NCI-H23 lung 92.6% | NCI-H226 lung 92.7% | HOP-62 NSCLC 90.5% | NCI-H460 lung 78.2% | HOP-92 NSCLC 80.5% | NCI-H522 lung 40.4% | A549/ATCC NSCLC 87.4% | 786-0 renal 91.3% | COLO 205 colon 108% | DU-145 prostate 103% | K-562 leukemia 46.3% | MALME-3M melanoma 88.3% | MDA-MB-231 breast 83.4% | RXF 393 renal 92.2% | SF-268 CNS 96.4% | SF-295 CNS 74.9% | SF-539 CNS 93.6% | UACC-257 melanoma 95.6% | M14 melanoma 74.6%

CN(C)c1ccc(Nc2c3ccccc3nc3cc(NC(=O)CCN4CCCC4)ccc23)cc1
active: NCI-H23 lung -42.5% | NCI-H226 lung -1.19% | HOP-62 NSCLC -8.55% | NCI-H460 lung -65.5% | HOP-92 NSCLC -9.52% | NCI-H522 lung -32.8% | A549/ATCC NSCLC -33.5% | 786-0 renal -54% | COLO 205 colon -27.3% | DU-145 prostate -38.5% | K-562 leukemia -4.43% | MALME-3M melanoma -90.9% | MDA-MB-231 breast -38.1% | RXF 393 renal -6.44% | SF-268 CNS -6.93% | SF-295 CNS 6.34% | SF-539 CNS -69% | UACC-257 melanoma -52% | M14 melanoma -84.9%

COc1cc2c(cc1OC)C(=O)/C(=C/c1cc(C)c(O)c(C)c1)S2
active: NCI-H522 lung -7.24% | RXF 393 renal -6.02% | SF-539 CNS -3.74%
inactive: NCI-H23 lung 39.2% | NCI-H226 lung 55.7% | HOP-62 NSCLC 39.4% | NCI-H460 lung 18.5% | HOP-92 NSCLC 88.6% | A549/ATCC NSCLC 36.9% | 786-0 renal 39.6% | COLO 205 colon 104% | DU-145 prostate 25.3% | K-562 leukemia 12% | MALME-3M melanoma 71.7% | MDA-MB-231 breast 56.9% | SF-268 CNS 72.9% | SF-295 CNS 18.4% | UACC-257 melanoma 70.7% | M14 melanoma 19.1%

COc1cc2c(-c3cc4c(cc3CNCCc3ccc5c(c3)OCO5)OCO4)cccc2c(OC)c1O
inactive: NCI-H23 lung 80.5% | NCI-H226 lung 92.2% | HOP-62 NSCLC 70.9% | NCI-H460 lung 91.2% | HOP-92 NSCLC 66.4% | NCI-H522 lung 79.1% | A549/ATCC NSCLC 92.3% | 786-0 renal 90.1% | COLO 205 colon 117% | DU-145 prostate 95.8% | K-562 leukemia 20% | MALME-3M melanoma 103% | MDA-MB-231 breast 69.4% | RXF 393 renal 74.9% | SF-268 CNS 68% | SF-295 CNS 92.2% | SF-539 CNS 88.4% | UACC-257 melanoma 96.1% | M14 melanoma 84.4%

CCOC(=O)[C@@H](C)C[C@H](Cc1ccccc1)NC(=O)c1csc([C@@H](C[C@H](C(C)C)N(C)C(=O)[C@@H](NC(=O)[C@H]2C[C@H](O[Si](C)(C)C(C)(C)C)CCN2C)C(C)C)OC(C)=O)n1
active: NCI-H226 lung -39.2% [9.25 µM] | HOP-62 NSCLC 0.247% [9.25 µM] | NCI-H460 lung -23.9% [9.25 µM] | HOP-92 NSCLC -9.53% [9.25 µM] | NCI-H522 lung -46.7% [9.25 µM] | A549/ATCC NSCLC 7.91% [9.25 µM] | 786-0 renal -5.36% [9.25 µM] | COLO 205 colon -72.6% [9.25 µM] | DU-145 prostate -21.4% [9.25 µM] | K-562 leukemia 3.46% [9.25 µM] | MDA-MB-231 breast -34.7% [9.25 µM] | RXF 393 renal -10.3% [9.25 µM] | SF-268 CNS 4.82% [9.25 µM] | SF-295 CNS -15.6% [9.25 µM] | SF-539 CNS -49.7% [9.25 µM] | M14 melanoma -42.2% [9.25 µM]
inactive: NCI-H23 lung 17.6% [9.25 µM] | MALME-3M melanoma 18.1% [9.25 µM] | UACC-257 melanoma 21.3% [9.25 µM]

Cc1cccc(-c2cn3ccnc3c(-c3ccc4ncn(Cc5ccccc5)c4c3)n2)c1
inactive: NCI-H23 lung 90.9% | NCI-H226 lung 98.8% | HOP-62 NSCLC 90.3% | NCI-H460 lung 89.9% | HOP-92 NSCLC 71.3% | NCI-H522 lung 71.6% | A549/ATCC NSCLC 85.1% | 786-0 renal 78.6% | COLO 205 colon 88.6% | DU-145 prostate 85.8% | MALME-3M melanoma 125% | MDA-MB-231 breast 71.6% | RXF 393 renal 98% | SF-268 CNS 92.8% | SF-295 CNS 85.7% | SF-539 CNS 92.7% | UACC-257 melanoma 120% | M14 melanoma 102%

O=S(=O)(NCCNc1nccc(-c2c(-c3cccc(F)c3)nc3sccn23)n1)c1ccc(Cl)cc1
inactive: NCI-H23 lung 74.9% | NCI-H226 lung 49.3% | HOP-62 NSCLC 82.6% | NCI-H460 lung 30.1% | HOP-92 NSCLC 76.6% | NCI-H522 lung 68.2% | A549/ATCC NSCLC 32.1% | 786-0 renal 51.3% | COLO 205 colon 40% | DU-145 prostate 54.2% | K-562 leukemia 41.3% | MALME-3M melanoma 82.6% | MDA-MB-231 breast 91.1% | RXF 393 renal 69% | SF-268 CNS 52.9% | SF-295 CNS 63.7% | SF-539 CNS 82.5% | UACC-257 melanoma 88.7% | M14 melanoma 56.6%

COC(=O)N[C@H]1CCc2c(Cl)c(OC)c(OC)c(OC)c2-c2ccc(SC)c(=O)cc21
active: NCI-H460 lung -11.4% | HOP-92 NSCLC 1.96% | 786-0 renal 7.29% | COLO 205 colon -24.3% | DU-145 prostate -11.1% | K-562 leukemia 7.05% | MDA-MB-231 breast -2.11% | SF-539 CNS -0.571% | M14 melanoma 0.0864%
inactive: NCI-H23 lung 34% | NCI-H226 lung 22.7% | HOP-62 NSCLC 38% | NCI-H522 lung 21.7% | A549/ATCC NSCLC 19.8% | MALME-3M melanoma 36.8% | RXF 393 renal 20.3% | SF-268 CNS 20.2% | SF-295 CNS 12% | UACC-257 melanoma 68.3%

NS(=O)(=O)c1ccc(CCn2c(SCC(=O)c3ccc(Cl)cc3)nc3ccccc3c2=O)cc1
inactive: NCI-H23 lung 95.2% | NCI-H226 lung 104% | HOP-62 NSCLC 96.1% | NCI-H460 lung 105% | HOP-92 NSCLC 109% | NCI-H522 lung 96.7% | A549/ATCC NSCLC 103% | 786-0 renal 92.4% | COLO 205 colon 113% | DU-145 prostate 102% | MALME-3M melanoma 96.4% | MDA-MB-231 breast 95.5% | RXF 393 renal 111% | SF-268 CNS 100% | SF-295 CNS 103% | SF-539 CNS 94.2% | UACC-257 melanoma 111% | M14 melanoma 104%

Cc1ccc(C(=O)/C(=C\c2ccc([N+](=O)[O-])cc2)S(=O)Cc2ccc(Cl)cc2)cc1 (stereo unspecified)
active: NCI-H522 lung -5.71% | 786-0 renal -52.4% | RXF 393 renal -69%
inactive: NCI-H23 lung 41% | NCI-H226 lung 66.4% | HOP-62 NSCLC 46.7% | NCI-H460 lung 30% | HOP-92 NSCLC 64.8% | A549/ATCC NSCLC 84.1% | COLO 205 colon 20.7% | DU-145 prostate 23.3% | MALME-3M melanoma 34.1% | MDA-MB-231 breast 23.8% | SF-268 CNS 25.5% | SF-295 CNS 73.2% | SF-539 CNS 53.5% | UACC-257 melanoma 94.9% | M14 melanoma 41.4%

COc1ccc(-c2[nH][nH]c(=O)c2-c2nc3ccccc3s2)cc1
inactive: NCI-H23 lung 105% | NCI-H226 lung 98% | HOP-62 NSCLC 104% | NCI-H460 lung 105% | HOP-92 NSCLC 108% | NCI-H522 lung 96.3% | A549/ATCC NSCLC 107% | 786-0 renal 100% | COLO 205 colon 112% | DU-145 prostate 108% | K-562 leukemia 98.2% | MALME-3M melanoma 110% | MDA-MB-231 breast 104% | RXF 393 renal 109% | SF-268 CNS 101% | SF-295 CNS 107% | SF-539 CNS 108% | UACC-257 melanoma 106% | M14 melanoma 107%
